G9a inh: blocks human histone lysine methyltransferase G9a; Potency, µM (highest dose often 102 µM), actives largely listed as inhibitors; 350,000 compounds, 8.8% hits; G9a H3K9 monomethylation, AlphaScreen, 2 h; Q96KQ7; AID 504332; further: nearly all actives have a fitted effect of over 75% in size
Target sequence (Q96KQ7 913-1193 limits assumed): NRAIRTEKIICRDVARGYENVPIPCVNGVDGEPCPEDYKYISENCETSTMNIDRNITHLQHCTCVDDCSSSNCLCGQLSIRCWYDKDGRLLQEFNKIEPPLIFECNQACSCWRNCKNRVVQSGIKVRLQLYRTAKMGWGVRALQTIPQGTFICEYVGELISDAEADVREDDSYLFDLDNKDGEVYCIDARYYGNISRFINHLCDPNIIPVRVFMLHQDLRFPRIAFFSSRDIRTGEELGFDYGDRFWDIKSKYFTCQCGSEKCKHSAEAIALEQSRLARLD
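Methyltransferase reactions run at room temperature for 2 h (20 nM enzyme, 500 nM biotin-H3K9 peptide, 20 uM SAM) after a 15 min compound preincubation; product detected by AlphaScreen beads and anti-H3K9me1 antibody.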
Tau fluor cs: counter-screen for tau fibril formation inhibitors. Potency, µM (series often up to 57.7 µM). 280,000 compounds, 0.93% hits. tau K18 P301L Alexa594 fluorescence, heparin fibrillization; further: nearly all actives have a fitted effect of over 55% in size
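Human K18 P301L tau (15 uM unlabeled plus 0.24 uM Alexa 594-labeled, final) in 100 mM sodium acetate pH 7 was mixed with compound and 20 uM heparin and incubated 6 hr at 37 C.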
Tau fibril ThT: blocks human tau fibril formation measured by thioflavin T; 270,000 compounds, 2.1% hits; Potency, µM (titrated, usually from 57.4 µM), hits mostly inhibitors; recombinant tau K18 P301L (four-repeat tau fragment), heparin-induced fibrillization, ThT fluorescence; P10636; further: nearly all actives have a fitted effect of over 55% in size
Target sequence (P10636 561-689 P618L limits assumed): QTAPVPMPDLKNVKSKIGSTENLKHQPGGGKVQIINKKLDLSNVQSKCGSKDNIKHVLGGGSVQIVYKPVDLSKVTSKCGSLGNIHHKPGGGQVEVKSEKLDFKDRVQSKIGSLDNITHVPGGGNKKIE
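Heparin-induced (20 uM) aggregation of recombinant human K18 P301L tau, 15 uM unlabeled with 0.24 uM labeled, pH 7 acetate buffer, 6 hr at 37 C with compound. Fibrils quantified by 30 uM ThT fluorescence after 1 hr ambient incubation.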
Coupling enz: counter-screen for Giardia aldolase inhibitors: coupling enzyme system. coupling enzyme system counterscreen, AmpLite Red fluorescence. 290,000 compounds, 0.67% hits. activity change, negative = inhibition, % at 58.2 µM, hits read low; in the data active means activity change below about -30%
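Counterscreen lacking aldolase: glyceraldehyde-3-phosphate coupling-enzyme reagent preincubated 10 min at RT with compound (at 57.5 uM final), then substrate/coupling system with AmpLite Red added; fluorescence read at 525/598 nm after 20 min RT.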
Sfp inh: Sfp phosphopantetheinyl transferase inhibition; 310,000 compounds, 3.5% hits; Potency, µM, usual class: inhibitors; AID 1490; Biochemical Sfp PPTase activity, qHTS;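 further: the enzyme is Sfp with the accession as filed and its product quenches rhodamine fluorescence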
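Sfp 15 nM + cpd, 15 min RT; start w/ rhodamine-CoA 5 uM, BHQ-2-YbbR 12.5 uM (final); 50 mM Hepes pH 7.6, 10 mM MgCl2, 0.01% NP-40, 0.01% BSA; read 525/598 nm at 0 and 30 min.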
Tau fibril FP: blocks human tau fibril formation measured by polarization. P10636. K18 P301L tau heparin fibrillization, Alexa594 FP, 6 h. Potency, µM (titrated, usually from 57.7 µM), actives largely listed as inhibitors. 280,000 compounds, 0.39% hits. AID 1468; further: nearly all actives have a fitted effect of over 55% in size
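Compound effects on tau fibrillization are measured by Alexa 594 fluorescence polarization (ex 555, em 632 nm). K18 P301L tau is used at 15 uM with 0.24 uM labeled tracer, and 20 uM heparin induces aggregation over 6 hr at 37 C.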
Large screens that a line does not name were inactive; ! = repeats disagree; [ ] = another dose, or the depositor's remark. The list is not random: actives were taken first. Their share in the collection is about 11%. Unless noted, the call rests on the fitted dose curve; in most records, active means well fitted curve in the direction sought with a large enough effect; inconclusive means small, poorly fitted or top-dose-only effect, or another doubt; inactive means no such curve, though single readings can be large; an effect the other way counts as inactive or inconclusive.

c1ccc(C[C@@H](c2ccccc2)N2CCCCC2)cc1	none (no result: G9a inh)
Cc1nn(C)c(C)c1-c1cccc2c1CCC(N(C)C)C2 (configuration not stated)	none
CC1CC(C)C(=O)[C@H](C(O)CC2CC(=O)NC(=O)C2)C1 (some centres not stated)	none
Brc1ccccc1CNCCc1ccc2c(c1)OCO2	none (no result: G9a inh, Tau fluor cs, Tau fibril ThT, Tau fibril FP)
C[n+]1cccc(C(=O)N/N=C/c2ccc3c(c2)OCO3)c1	G9a inh inconclusive (no result: Tau fluor cs, Tau fibril ThT, Tau fibril FP)
O=C(/C=C/c1ccc(F)cc1)NC(=S)N1C[C@H]2C[C@H](C1)c1cccc(=O)n1C2	none (no result: Tau fluor cs, Tau fibril ThT, Tau fibril FP)
C[C@]12N[C@@H](Cc3ccccc31)c1ccccc12	none
CC(C)n1c(=O)c(C=Nc2ccc(S(N)(=O)=O)cc2)c(O)n(Cc2ccco2)c1=O	G9a inh inconclusive, Tau fibril ThT inconclusive
CC(C)n1c(=O)c(C=Nc2cccc([N+](=O)[O-])c2)c(O)n(CCc2ccccc2)c1=O	G9a inh 10µM, Tau fibril ThT inconclusive
COc1ccccc1CN1CCN(Cc2ccc(Cl)cc2)CC1	G9a inh 3.55µM, Sfp inh 79.4µM
Cc1ccc2c(c1)CC1(CN2C)C(=O)NC(=O)N(c2ccc(C)c(C)c2)C1=O (configuration not stated)	G9a inh 8.9µM, Tau fibril ThT inconclusive
O=C(CNC1CCCCC1)N1CCC2(CC1)OCCO2	G9a inh 35.5µM
O=c1c(C=NCc2cccs2)c(O)n(C2CCCCC2)c(=O)n1C1CCCCC1	none
CC(C1OC(C)(C)C(O)C1O)C1CC[C@@]2(C)C3=CCC4C(C)(C)C(=O)CC[C@]4(C)C3CC[C@@]12C (some centres not stated)	Tau fluor cs inconclusive, Tau fibril ThT inconclusive
COc1ccc(/C=C/C(=O)NC(=S)N2C[C@H]3C[C@H](C2)c2cccc(=O)n2C3)cc1OC	G9a inh 35.5µM (no result: Tau fluor cs, Tau fibril ThT, Tau fibril FP)
[O-]/[N+](=C/c1cccnc1)c1ccc(Br)cc1	G9a inh inconclusive, Tau fibril ThT 28.2µM, Sfp inh 12.6µM, Tau fibril FP inconclusive
O=C1NC(=S)NC(=O)C1=Cc1cccc2cc3ccccc3cc12	G9a inh 16µM, Tau fluor cs 16µM[quencher], Tau fibril ThT 11µM, Sfp inh 25µM
CCN1C(=O)C(=C2C=C(C)OC(C)=C2)C(=O)N(CC)C1=S	none
CC(C)N1CCN(Cc2ccccc2C(F)(F)F)CC1CCO (configuration not stated)	none
Cc1c(N=Cc2c(O)n(Cc3ccccc3)c(=O)[nH]c2=O)c(=O)n(-c2ccccc2)n1C	none
Cc1nc(C(=O)O)nn1-c1ccc([N+](=O)[O-])cc1	G9a inh 50µM
CC1CN=C(Nc2ccc(N(C)C)cc2)S1 (configuration not stated)	G9a inh 35µM
CCN1CCN(Cc2ccc(C)cc2C)CC1	G9a inh 56µM
C=C1CC2C(CC[C@]3(C)C(=O)CCC23)[C@]2(C)C=CC(=O)C=C12 (some centres not stated)	none
COc1cccc(-n2c(CNC(=O)OC(C)(C)C)n[nH]c2=S)c1	G9a inh 28.2µM, Sfp inh 50.1µM
CCC(C)NC(=O)c1c(N)n(CC2CCCO2)c2nc3ccccc3nc12 (configuration not stated)	Tau fluor cs inconclusive, Tau fibril ThT inconclusive, Coupling enz -40
COc1ccc(Nc2nc(N)nc(CSc3nc4ccccc4s3)n2)cc1	G9a inh inconclusive, Tau fluor cs 15.8µM[quencher], Tau fibril ThT inconclusive (no result: Coupling enz, Sfp inh)
CC(C)(O)[C@H]1O[C@@H]2CC[C@]3(C)[C@@]4(C)c5[nH]c6ccccc6c5C[C@@H]4CC[C@]3(O)C2=CC1=O	Tau fluor cs inconclusive, Tau fibril ThT inconclusive, Tau fibril FP inconclusive (no result: G9a inh)
CCC(C)NC(=O)c1c(N)n(Cc2ccc3c(c2)OCO3)c2nc3ccccc3nc12 (configuration not stated)	Tau fluor cs inconclusive, Tau fibril ThT 20µM, Coupling enz -37, Tau fibril FP inconclusive
N#C/C(=C\c1ccc(O)cc1)C(=O)O	none (no result: G9a inh)
COc1ccc(CN2CCN(Cc3ccccc3OC)CC2)cc1	G9a inh 2µM, Sfp inh inconclusive (no result: Tau fluor cs, Tau fibril ThT, Tau fibril FP)
CCOC(=O)c1ccc(N2C(=O)c3n[nH]c(-c4cccs4)c3C2c2ccc(OC)cc2OC)cc1 (configuration not stated)	Tau fibril FP inconclusive (no result: Coupling enz, Sfp inh)
O=C(N/N=C/C1C(=O)NC(=S)N(c2ccccc2)C1=O)c1cc(Br)c(O)c(Br)c1 (configuration not stated)	G9a inh 45µM, Tau fibril ThT inconclusive
C#C[C@]1(O)CCC2C3CCC4=C/C(=N/OCC(=O)NC(C)C(=O)NC(CCSC)C(=O)O)CC[C@]4(C)C3CC[C@@]21C (some centres not stated)	G9a inh 56.2µM (no result: Tau fluor cs, Tau fibril ThT, Tau fibril FP)
N#CSCC(=O)N1c2ccccc2CCc2ccccc21	G9a inh inconclusive, Tau fibril ThT 14µM, Tau fibril FP inconclusive
CON(C)C(=O)Nc1ccc(Br)c(Cl)c1	none (no result: G9a inh, Tau fluor cs, Tau fibril ThT, Tau fibril FP)
CC(O)C(C)OC(=O)[C@@H]1C[C@@H]2c3cccc4c3c(cn4C(C)C)C[C@H]2N(C)C1 (some centres not stated)	G9a inh 45µM!, Sfp inh inconclusive (no result: Coupling enz)
C=C(C)[C@H]1[C@H]2OC(=O)[C@@H]1[C@]1(O)C[C@H]3O[C@]34C(=O)O[C@H]2[C@@]14C	none (no result: Tau fluor cs, Tau fibril ThT, Tau fibril FP)
COc1ccccc1N1C(=O)CC(=O)NC1=O	none (no result: Tau fluor cs, Tau fibril ThT, Tau fibril FP)
COC(=O)C(O)C(O)(CCC(C)C)C(=O)OC1C(OC)=CC23CCCN2CCc2cc4c(cc2C13)OCO4 (configuration not stated)	none
Nc1c(C(=O)NCCN2CCOCC2)c2nc3ccccc3nc2n1Cc1ccccc1	Tau fluor cs inconclusive
CC(=O)Nc1cc([As](=O)(O)O)ccc1O	none
COc1ccccc1C(=O)Nc1ccc2c(c1)CC1(C(=O)N(C)C(=O)N(C)C1=O)C1CCCN21 (configuration not stated)	G9a inh 32µM (no result: Tau fluor cs, Tau fibril ThT, Coupling enz, Tau fibril FP)
Cc1cccc(C(=O)Nc2ccc3c(c2)CC2(C(=O)N(C)C(=O)N(C)C2=O)C2CCCN32)c1 (configuration not stated)	G9a inh 28µM (no result: Tau fluor cs, Tau fibril ThT, Coupling enz, Tau fibril FP)
CCCCn1c(N)c(C(=O)NCCN2CCOCC2)c2nc3ccccc3nc21	none
N#C/C(=C\c1cccc(O)c1)C(=O)O	none (no result: G9a inh)
